Data reported in PMC4336329 (PLoS ONE, 2015).
In all, about 310,000 compounds went through this assay and about 14,000 (4.5%) showed an effect of 50% or more. The effect is printed as a negative number. For the sample, strong results were picked, then their nearest neighbours and some compounds at random.

Biological target: human ether-à-go-go-related gene (hERG) potassium channel (human, UniProt Q12809)
Assay: primary screen, population patch clamp on CHO cells stably expressing hERG; higher = less effect of the substance
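Further: peak tail current of the secondary pulse compared with the same well before compound.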

Chain of human ether-à-go-go-related gene (hERG) potassium channel (Q12809 whole entry, looked up): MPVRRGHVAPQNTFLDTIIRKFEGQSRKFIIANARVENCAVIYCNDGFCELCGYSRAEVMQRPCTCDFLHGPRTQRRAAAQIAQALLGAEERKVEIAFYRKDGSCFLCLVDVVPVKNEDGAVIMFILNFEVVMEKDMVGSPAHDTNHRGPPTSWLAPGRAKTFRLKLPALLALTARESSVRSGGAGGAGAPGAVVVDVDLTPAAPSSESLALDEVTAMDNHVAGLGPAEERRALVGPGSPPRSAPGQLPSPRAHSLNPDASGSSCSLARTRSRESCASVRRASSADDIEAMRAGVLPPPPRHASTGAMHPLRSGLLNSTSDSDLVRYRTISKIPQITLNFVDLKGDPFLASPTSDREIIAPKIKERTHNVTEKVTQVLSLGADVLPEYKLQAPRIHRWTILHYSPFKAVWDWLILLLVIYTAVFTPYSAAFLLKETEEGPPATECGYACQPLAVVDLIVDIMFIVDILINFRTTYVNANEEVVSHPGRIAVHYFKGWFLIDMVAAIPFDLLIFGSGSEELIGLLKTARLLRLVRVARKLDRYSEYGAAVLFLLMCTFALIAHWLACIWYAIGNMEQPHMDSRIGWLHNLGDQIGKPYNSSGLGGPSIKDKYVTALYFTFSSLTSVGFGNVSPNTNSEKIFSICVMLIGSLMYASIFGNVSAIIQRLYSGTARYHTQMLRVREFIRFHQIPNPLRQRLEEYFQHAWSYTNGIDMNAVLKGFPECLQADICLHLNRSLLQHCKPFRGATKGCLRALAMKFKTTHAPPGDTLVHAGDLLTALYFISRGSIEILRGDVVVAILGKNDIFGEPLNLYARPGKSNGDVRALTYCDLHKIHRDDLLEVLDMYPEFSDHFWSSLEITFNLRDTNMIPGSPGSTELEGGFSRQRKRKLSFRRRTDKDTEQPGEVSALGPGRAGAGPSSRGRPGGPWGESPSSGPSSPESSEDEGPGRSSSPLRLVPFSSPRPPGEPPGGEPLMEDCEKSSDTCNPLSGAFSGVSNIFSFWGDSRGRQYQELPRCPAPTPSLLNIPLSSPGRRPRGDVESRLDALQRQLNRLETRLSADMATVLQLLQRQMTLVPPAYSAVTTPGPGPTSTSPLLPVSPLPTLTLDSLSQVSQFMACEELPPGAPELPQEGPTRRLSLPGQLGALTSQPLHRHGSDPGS

| SMILES | hERG current change (%, negative = inhibition) at 10uM [%] |
| --- | --- |
| CN1CCCN(CC(O)COCc2cccs2)CC1 (stereo not drawn) | -2.94 |
| CC1(C)O[C@@H]1COc1c2ccoc2cc2oc(=O)ccc12 | -19.4 |
| CC(=O)N1CCN(c2ccc(NC(=O)c3cccc([N+](=O)[O-])c3)cc2)CC1 | -3.59 |
| Cl.Nc1nc(N2CCN(C/C=C/c3ccccc3)CC2)nc2ccccc12 | -67.7 |
| CCOC(=O)c1c(-c2ccc(C)o2)csc1N | 20.5 |
| N#C/C(=C\c1ccc(F)cc1)C(=O)Nc1ccccn1 | 2.68 |
| COc1ccc(N=CC2=C(Nc3ccc(OC)cc3)c3c(C)nn(-c4ccccn4)c3CC2)cc1 | -16.4 |
| O=C(c1ccc2c3c(cccc13)CC2)C1CCCN(Cc2ccc(OCCO)cc2)C1 (stereo not drawn) | -70.4 |
| C[C@@H](CN1C2=NC[C@H](C)N2C[C@H]1Cc1ccc(O)cc1)NC(=O)CCC1CCCCC1 | -11.9 |
| N#Cc1ccc(OCC(O)CN2CCN(c3ncc(C(F)(F)F)cc3Cl)CC2)cc1 (stereo not drawn) | -74.6 |
| Br.C=CCn1c(=N)n(CC(=O)c2ccccc2)c2ccccc21 | -23.9 |
| CN1CCN(CCCNC(=O)c2ccc3c(=O)n(CCc4ccccc4)c(=O)[nH]c3c2)CC1 | 15.3 |
| O=C(CO/N=C/c1ccc(OC(F)F)cc1)NCc1ccc(F)cc1 | -79.2 |
| CCN1C(=O)[C@H]2[C@@H](c3ccc(-c4ccc(OC)cc4)cc3)N[C@@](Cc3ccccc3)(C(=O)OC)[C@H]2C1=O.O=C(O)C(F)(F)F | 3.09 |
| CN1CCN(c2ccc(NC(=O)c3ccc(-c4ccccc4F)o3)cc2)CC1 | -70 |
| CC(C)(C)NC(=O)NC(=O)CN1CCN(c2ncc(C(F)(F)F)cc2Cl)CC1 | -13.3 |
| O=C(NNS(=O)(=O)c1ccc(C(F)(F)F)cc1)c1cnn(-c2ccccc2)c1C(F)(F)F | 11.5 |
| CC(C)CN1C=C2C(=O)C(C)(OC(=O)C3CCCC3)C(=O)C=C2C=C1c1ccsc1 (stereo not drawn) | -0.438 |
| Cl.O=C(CN1CCC(NC(=O)c2ccccc2F)CC1)Nc1ccc2c(c1)OCCO2 | 6.04 |
| Cc1cccc(C2c3[nH]c4ccccc4c3CCN2Cc2cccn2-c2ncccn2)c1 (stereo not drawn) | -77.8 |
| O=C1CN(C(=O)c2ccc(Cl)c(S(=O)(=O)N3CCc4ccccc43)c2)c2ccccc2N1 | -21 |
| COc1ccc(C2=C(Nc3ccc(C)cc3)c3ccccc3C2=O)cc1 | 3.57 |
| COc1ccccc1CNC(=O)C1CC2Cn3c(nc4ccccc43)C2N1C (stereo not drawn) | -9.34 |
| COC(=O)c1ccc(OC(=O)CCN2c3ccccc3Sc3ccccc32)cc1 | 8.91 |
